Values without a mark were called inactive.
Tests used:
Settings in all cases: 60 µM; 5 days; temperature: 20 °C
[1] = test system: Meloidogyne hapla J2; assay: proportion of mobile M. hapla J2 relative to DMSO control (fraction of DMSO control); higher = more viable, less nematicidal, active = 0.7 or less
Procedure, shortened: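 Sealed 96-well plates, each well holding around 25 M. hapla J2 in distilled water with compound pinned to 60 µM final (0.6% v/v DMSO), were shaken at 200 rpm for 5 days at 20 °C. Then 2 µL of 1 M NaOH was added to each well. Microscope-scored mobility was normalised to the mean of DMSO-only wells from the same plate. Eight such wells were on each plate, and the two biological replicates were averaged.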

[2] = test system: Ditylenchus dipsaci; assay: proportion of mobile D. dipsaci (mixed stage) relative to DMSO control (fraction of DMSO control); higher = more viable, less nematicidal, active = 0.86 or less; extreme values may be limits of the assay
Procedure, shortened: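 Mobility, expressed relative to DMSO controls, is the mean of two biological replicates. The test organisms were D. dipsaci grown on pea plants in Gamborg B-5 agar and extracted into water by filter funnel, with about 20 added per well of a 96-well plate in distilled water. Compound was pinned to 60 µM final (0.6% v/v DMSO), plates were sealed and shaken at 200 rpm for 5 days at 20 °C, and mobile worms were scored under a microscope once 2 µL 1 M NaOH had been added.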

[3] = test system: Caenorhabditis elegans dauer (daf-2(e1370)); assay: proportion of mobile C. elegans dauer larvae relative to DMSO control (fraction of DMSO control); higher = more viable, less nematicidal, active = 0.63 or less; extreme values may be limits of the assay
Procedure, shortened: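 Synchronized C. elegans daf-2(e1370) larvae were held at 25 °C for 48 h on MYOB plates with E. coli OP50 to form dauers, and about 20 dauers were added per 96-well well in liquid NGM. Compound was pinned to 60 µM final (0.6% v/v DMSO), and sealed plates were shaken at 200 rpm for 5 days at 20 °C. The proportion of mobile worms was scored under a dissection microscope relative to DMSO controls and averaged over two biological replicates.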

COc1ccccc1-c1nnc(SCC(=O)Nc2ccc(Br)cn2)o1
proportion of mobile M. hapla J2 [1]: 0.908 | proportion of mobile D. dipsaci [2]: 1

CN(C)C(=O)c1ccccc1-c1nc(-c2ccccc2Cl)no1
proportion of mobile M. hapla J2 [1]: 0.882 | proportion of mobile D. dipsaci [2]: 1

COc1ccc(-c2nnc(SCC(=O)Nc3ccc(Br)cc3C)o2)cc1
proportion of mobile M. hapla J2 [1]: 0.929 | proportion of mobile D. dipsaci [2]: 0.667 (active)

CCOc1cc(-c2nc(-c3cccnc3)no2)cc(OCC)c1OCC
proportion of mobile C. elegans dauer larvae [3]: 1 | proportion of mobile D. dipsaci [2]: 1

COc1ccc(-c2noc(COc3ccc(Br)c(C)c3)n2)cc1
proportion of mobile M. hapla J2 [1]: 0.972 | proportion of mobile D. dipsaci [2]: 1

COc1ccc(-c2noc(COc3ccc(C)cc3C)n2)cc1
proportion of mobile C. elegans dauer larvae [3]: 1 | proportion of mobile D. dipsaci [2]: 1

CCCSc1nnc(-c2ccc(Cl)cc2Cl)o1
proportion of mobile C. elegans dauer larvae [3]: 0.143 (active) | proportion of mobile D. dipsaci [2]: 1

c1coc(-c2nnc(-c3ccco3)o2)c1
proportion of mobile C. elegans dauer larvae [3]: 1 | proportion of mobile D. dipsaci [2]: 1

Cc1ccc(OCc2nc(-c3ccncc3)no2)cc1C
proportion of mobile C. elegans dauer larvae [3]: 1 | proportion of mobile D. dipsaci [2]: 1

Cc1cc(Cl)ccc1NC(=O)CSc1nnc(-c2ccncc2)o1
proportion of mobile C. elegans dauer larvae [3]: 1 | proportion of mobile D. dipsaci [2]: 1

Cc1ccc(-c2noc(-c3cccc(Br)c3)n2)cc1
proportion of mobile C. elegans dauer larvae [3]: 1 | proportion of mobile D. dipsaci [2]: 1

Cc1cc(C)c(C)c(OCc2nc(-c3cccnc3)no2)c1
proportion of mobile C. elegans dauer larvae [3]: 1 | proportion of mobile D. dipsaci [2]: 1

Cc1cccc(-c2noc(-c3cccc(Cl)c3)n2)c1
proportion of mobile C. elegans dauer larvae [3]: 1 | proportion of mobile D. dipsaci [2]: 1

Cc1ccc(OCc2nc(-c3ccc(Cl)cc3)no2)cc1C
proportion of mobile C. elegans dauer larvae [3]: 1 | proportion of mobile D. dipsaci [2]: 1

O=C(CSc1nnc(-c2ccccc2)o1)Nc1cccc(Cl)c1
proportion of mobile C. elegans dauer larvae [3]: 1 | proportion of mobile D. dipsaci [2]: 1
